HTT prom inh – HTT promoter inhibition. HEK293 HTT promoter firefly luciferase reporter, 24 h. Potency, µM (top dose mostly 57.5 µM), inactives show top-dose activity change, negative = inhibition, actives largely listed as inhibitors. 48,000 compounds, 0.93% hits. AID 1508623; further: nearly all actives have a fitted effect of over 50% in size
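Luminescence was read after Dual-Glo reagent and a 10 min room-temperature incubation. Values were normalized to vehicle (0% activity) and zero RLU (-100% activity). Reporter HEK293 cells had been exposed to compounds (up to 57.5 uM final) for 24 h.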
HTT-AS act – HTT-AS promoter activation. HEK293 HTT-AS promoter firefly luciferase reporter, 24 h; response scale: percent change from vehicle, -100% = no light. AID 1508624. Potency, µM (doses to about 57.5 µM), for inactives: at the top dose activity change, positive = activation, actives largely listed as activators. 48,000 compounds, 0.24% hits; further: nearly all actives have a fitted effect of over 55% in size
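Luminescence was read after Dual-Glo reagent and a 10 min room-temperature incubation. Values were normalized to vehicle (0% activity) and zero RLU (-100% activity). Reporter HEK293 cells had been exposed to compounds (up to 57.5 uM final) for 24 h.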
NTMT1 inh – blocks human N-terminal methyltransferase 1 activity | NTMT1 MTase-Glo SAH luminescence, purified enzyme | 59,000 compounds, 2.5% hits | Q9BV86 | Potency, µM (highest dose often 114 µM), for inactives: top-dose activity change, negative = inhibition, most hits filed as inhibitors;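 further: plate controls were DMSO vehicle for no effect and no enzyme for full effect; nearly all actives have a fitted effect of over 65% in size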
Target sequence (Q9BV86 whole entry, looked up): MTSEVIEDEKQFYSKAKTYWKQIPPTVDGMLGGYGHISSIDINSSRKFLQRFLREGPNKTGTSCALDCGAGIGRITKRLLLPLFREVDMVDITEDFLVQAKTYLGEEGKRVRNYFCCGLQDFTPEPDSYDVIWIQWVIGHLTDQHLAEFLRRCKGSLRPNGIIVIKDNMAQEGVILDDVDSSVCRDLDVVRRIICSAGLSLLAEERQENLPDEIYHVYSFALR
Active calls of the source: *; ? = inconclusive; · = no result given; ! = a repeat was not active; [ ] = dose if it differs, or a comment. The full list was thinned out, with hits kept by preference. The call rests on the fitted dose curve; in most records, active means well fitted curve in the direction sought with a large enough effect; inconclusive means small, poorly fitted or top-dose-only effect, or another doubt; inactive means no such curve, though single readings can be large; an effect the other way counts as inactive or inconclusive. Potency means the concentration at half of the fitted maximal effect.

SMILES	HTT prom inh	HTT-AS act	NTMT1 inh
CNCc1ccc(C)c(NC(=O)c2ccc(Nc3nc(-c4ccccc4)c4ccccc4n3)cc2)c1	·	·	35µM*
Cc1ccc(C)c(N2CCN(C(=O)C3CCN(C(=O)c4cc5sccc5n4C)CC3)CC2)c1	?	-43%	0%
CCN(CC)CCNC(=O)c1cc2c(=O)[nH]c3ccc(C)cc3c2s1	-28%	-11%	?
COc1ccc(N2CCN(CCCNC(=O)c3ccc4nc(N5CCCCC5)sc4c3)CC2)cc1	?	-56%	22µM*
CC1(C)CC[C@]2(CO[C@@H]3O[C@H](CO)[C@@H](O)[C@H](O)[C@H]3O)[C@@H](O)C[C@]3(C)C(=CCC4[C@@]5(C)CC[C@H](O[C@@H]6O[C@H](CO[C@@H]7O[C@H](CO[C@@H]8OC[C@@H](O)[C@H](O)[C@H]8O)[C@@H](O)[C@H](O)[C@H]7O)[C@@H](O)[C@H](O)[C@H]6O)C(C)(C)C5CC[C@]43C)[C@@H]2C1 (stereo not given in full)	·	·	9%[12.6 µM]
Fc1cc(Cl)cc(-c2ccc(CNc3nc(-c4ccccc4C(F)(F)F)nc4ccccc34)cc2)c1	·	·	9%
N#Cc1c(-c2cc(C(F)(F)F)cc(C(F)(F)F)c2)no[n+]1[O-]	·	·	5%
Cc1ccc(Cl)cc1N1CCN(CCNC(=O)Nc2ccccc2Cl)CC1	?	-34%	89µM*
O=C1CCCC2=C1C(c1[nH]ncc1Cl)N=C(Nc1nc3c(Br)cccc3o1)N2 (stereo not given)	·	·	0%[57.5 µM]
CN(C)c1cc(NC(=O)CNC(C)(C)C)c(O)c2c1C[C@@H]1C[C@H]3[C@H](N(C)C)C(=O)C(C(N)=O)=C(O)[C@@]3(O)C(=O)C1=C2O	-4%	-11%	40µM*
CC(C)(C)c1ccc(C(=O)Nc2ccc3nc(SCC(=O)N4CCCC4)sc3c2)cc1	14µM*	-86%	-6%
CCC(C)/C=C(C)/C=C/C1=CC2=C(Cl)C(=O)C(C)(OC(C)=O)C(=O)C2=CN1CCCC(=O)O (stereo not given)	·	·	1%[29.8 µM]
CC(=O)O[C@@H]1[C@@H](O)[C@H](O[C@@H]2[C@@H](O)[C@@H](O)[C@H](O[C@H]3[C@H](O[C@H]4[C@H](O[C@H]5CC[C@@]6(C)C(CC[C@]7(C)C6CC=C6[C@@H]8CC(C)(C)CC[C@]8(C(=O)O)CC[C@]67C)[C@]5(C)CO)O[C@H](CO)[C@@H](O)[C@@H]4O)OC[C@@H](O)[C@@H]3O)O[C@H]2C)OC[C@H]1O (stereo not given in full)	·	·	5%[12.6 µM]
CC(C)CC(=O)OC[C@H]1O[C@@](COC(=O)CC(C)C)(O[C@H]2O[C@H](CO)[C@@H](O)[C@H](O)[C@H]2O)[C@@H](OC(=O)CC(C)C)[C@@H]1OC(=O)CC(C)C	·	·	-1%[12.6 µM]
C[C@@H]1O[C@@H](O[C@H]2[C@H](OC(=O)[C@]34CCC(C)(C)C[C@H]3C3=CCC5[C@@]6(C)C[C@@H](O)[C@@H](O[C@@H]7O[C@H](CO)[C@@H](O)[C@H](O)[C@H]7O)[C@@](C)(CO)C6[C@H](O)C[C@@]5(C)[C@]3(C)CC4)OC[C@H](O)[C@@H]2O)[C@H](O)[C@H](O[C@@H]2OC[C@](O)(CO)[C@H]2O)[C@H]1O[C@@H]1OC[C@@H](O)[C@H](O[C@H]2O[C@H](C)[C@@H](O)[C@H](O)[C@@H]2O)[C@H]1O (stereo not given in full)	·	·	-8%[6.45 µM]
Cn1nnnc1SCCCNCc1ccccc1OCc1ccccc1Cl	14µM*	-50%	?
Brc1cnc2nc(SCc3ccncc3)[nH]c2c1	·	·	18%
CCOc1ccc(C(=O)Nc2ccc(S(=O)(=O)N(Cc3ccccc3)c3ccccc3)cc2)cc1	1.8µM*	-94%	8%
COc1ccccc1N1CCN(C(=O)CN2C(=O)COc3ccc(S(=O)(=O)N4CCC(C)CC4)cc32)CC1	-3%	-19%	-14%
O=C1NC(=O)/C(=C/c2ccc3nccnc3c2)S1	·	·	11%
COc1cccc(-c2ccc3ncnc(NCc4cc(C)cs4)c3c2)c1	·	·	-2%[57.5 µM]
Cc1c(C(=O)O)oc2c1-c1nn(Cc3ccc(Cl)cc3)cc1CC2	?	-24%	50µM*
CN(C)c1ccc(C(CNS(=O)(=O)c2ccc(F)cc2)N2CCOCC2)cc1 (stereo not given)	-17%	-23%	-1%
O=c1c(-c2ccc(O)cc2)coc2cc(O)cc(O)c12	14%	?	71µM*!
Cc1[nH]c(C=C2C(=O)Nc3ccc(S(=O)(=O)N(C)c4cccc(Cl)c4)cc32)c(C)c1C(=O)N1CCN(C)CC1	-19%	-15%	4%[57.5 µM]
SMILES	HTT prom inh	HTT-AS act	NTMT1 inh
NC(=NCCCCCCN=C(N)N=C(N)Nc1ccc(Cl)cc1)N=C(N)Nc1ccc(Cl)cc1	32%	-8%	35µM*!
COC(=O)c1c(NC(=O)CCCOc2ccc(C)cc2)sc2c1CCCC2	-10%	-19%	-6%
COc1ccc(C(=O)Nc2c(C(=O)c3ccccc3)oc3ccccc23)cc1	5%	3%	17%
Cc1nc2c(c(C)nn2-c2ccccc2)c(C)c1CCC(=O)NCCc1ccccc1	-1%	-7%	8%
O=C(Nc1ccc2oc(-c3cccnc3)nc2c1)c1ccc(-c2ccc(Cl)cc2)o1	7%	8%	?
CC1(C(=O)O)CCC2(C)CCC3(C)C(=CC(=O)C4C5(C)CCC(OC6OC(C(=O)O)C(O)C(O)C6OC6OC(C(=O)O)C(O)C(O)C6O)C(C)(C)C5CCC43C)C2C1 (stereo not given)	·	·	7%
CCOc1ccccc1NC(=O)CCc1c(C)nc2cc(-c3ccccc3)nn2c1C	?	-66%	4%
Cc1ccn2c(Nc3ccc4c(c3)OCCO4)c(-c3cccs3)nc2c1	17%	?	13µM*
CCn1c(C(=O)N2CCC(C(=O)NCCc3ccc(C)cc3)CC2)cc2sccc21	?	-30%	-5%
C[C@H]1CC[C@@]2(OC1)O[C@H]1CC3C4CC=C5C[C@H](O)C[C@@H](O[C@@H]6O[C@@H](C)[C@H](O)[C@@H](O)[C@H]6O[C@@H]6O[C@@H](C)[C@H](O)[C@@H](O)[C@H]6O)[C@]5(C)C4CC[C@]3(C)[C@H]1[C@@H]2C (stereo not given in full)	·	·	-16%[12.6 µM]
Cc1ccc(C(=O)Nc2noc3ccccc23)cc1	·	·	25µM*
Cc1ccc(-n2ncc(C(=O)NCCN3CCC(Cc4ccccc4)CC3)c2C2CCN(C(=O)OC(C)(C)C)CC2)cc1	?	-56%	89µM*
C=CC(=O)Nc1cc(Nc2nccc(-c3cn(C)c4ccccc34)n2)c(OC)cc1N(C)CCN(C)C	·	·	25µM*
CC(C)(Cc1ccccc1)NCC(O)c1ccc(O)c(NS(C)(=O)=O)c1 (stereo not given)	·	·	9%[57.5 µM]
COc1ccc2nc3n[nH]c(C)c3c(NCCOCCO)c2c1	·	·	20µM*!
Nc1nc(NC2CC2)cc(-c2cccc(Cl)c2Cl)n1	·	·	-14%[57.5 µM]
Cc1ccc(Cl)cc1-n1ncc2c(Nc3cccc(C)c3C)ncnc21	?	-18%	5.6µM*
O=S(=O)(c1cccc(Cl)c1)n1c(/C=C/c2ccccc2Cl)nc2ccccc21	-46%	?	6.3µM*
Oc1cccc(-c2nc(N3CCOCC3)c3oc4ncccc4c3n2)c1	?	-19%[116 µM]	?
O=C(CSc1nnc2[nH]c(=O)cc(-c3ccccc3)n12)Nc1ccccc1C(F)(F)F	46%	11µM*	-10%
CCOc1ccc(OCc2ccc(C(=O)Nc3cc(OC)c(OC)c(OC)c3)o2)cc1	-14%	7%	-2%
Cc1cc(-c2nnc3n2CCCCC3)c(C)n1-c1ccc(Br)cc1	·	·	-20%[57.5 µM]
COC1CC(C(=O)c2ccc3c(N)ncc(-c4ccc(-c5cnn(C)c5)cc4)c3n2)C1 (stereo not given)	·	·	1%
Cc1cc(N[S+](=O)([O-])c2ccc(NC(=O)Cc3ccc4nccnc4c3)cc2)no1	·	·	6%
O=C(c1cccc(Cl)c1F)N1CCN(Cc2cccc(Nc3nccs3)n2)CC1	·	·	3%[57.5 µM]
Cc1ccc(N2CCN(C(=O)c3cnc(N4CCCCC4)c4ccccc34)CC2)c(C)c1	?	-29%	-2%
COc1cc(OC2CCN(C)CC2)ccc1Nc1ncc2c(n1)n(C1CCCC1)c(=O)n2C	-27%	-25%	-5%
